# Assay results reported in PubChem BioAssay (NCI).
# About 83,000 compounds went through this panel and 20% of them were active in at least one assay; those are over-represented in the sample as a whole.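 Method: cells in 96-well plates; compound added at one concentration; 48 h incubation; percent growth measured; values under 10 scored active.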 A number with no mark means an inactive call. Calls of active or inactive are those of the source.
# Test system: M14 melanoma
# Test: NCI-60 one-dose screen, 48 h (100 = growth as untreated, 0 = no growth, -100 = all killed)
# Details: 10 µM
row,Compound,growth
1,COc1cccc(C2C(C#N)=C(N)Oc3cc(N)ccc32)c1 (stereo not drawn),10.9%
2,COc1cc(/C=C/c2cc(/C=C/c3ccc(O)c(OC)c3)[nH]c(=O)n2)ccc1O,75.5%
3,COc1ccc2nc(-c3ccc(Cl)cc3)cc(-c3nnc(SC/C(=N\O)c4ccccc4)n3-c3ccccc3)c2c1,78.6%
4,CCOC(=O)CN(c1sc(C)c(C)c1C(=O)OCC)S(=O)(=O)c1ccc(C)cc1,107%
5,COc1ccc(/C=C2/SC(=S)NC2=O)c(OC)c1OC,87.4%
6,CC(C)(C)OC(=O)N1CCc2c(sc3ncnc(N/N=C/c4ccccc4Br)c23)C1,83.3%
7,NC(CSC(c1ccccc1)(c1ccccc1)c1cccc2ccccc12)C(=O)O (stereo not drawn),108%
8,CN(C)CCCOc1ccccc1NC1=C(Cl)C(=O)C(Nc2ccccc2OCCCN(C)C)=C(Cl)C1=O,-68.8% (active)
9,NS(=O)(=O)c1ccc(Br)cc1,86.3%
10,CN(C)CCCOc1ccc(NC2=C(Cl)C(=O)C(Nc3ccc(OCCCN(C)C)cc3)=C(Cl)C2=O)cc1,-71.8% (active)
11,COc1ccc(-c2n[nH]nc2-c2cc(OC)c3c(c2OC)OCO3)cc1,20.6%
12,C=CCn1c(SCC(=O)Nc2ccc(C(=O)/C=C/c3cc(OC)c(OC)c(OC)c3)cc2)nnc1-c1cc(-c2ccc(Cl)cc2)nc2ccccc12,95.5%
13,COc1ccc(C2=Cn3c(CCC(=O)c4nc5ccccc5[nH]4)nnc3SC2)cc1,111%
14,CCN1CCN(CCC(=O)Nc2cccc(-n3cc(-c4ccncc4)c(-c4ccc(Cl)c(OC)c4)n3)c2)CC1,-63.4% (active)
15,N#CCc1csc(Cc2ccccc2)n1,101%
16,Cc1[nH]c2ccccc2c1/C=N/Nc1ncnc2sc3c(c12)CCN(CC(=O)OC(C)(C)C)C3,73.1%
17,CCCc1cn(CC(=O)Nc2nc3ccccc3s2)nn1,102%
18,C/C=C/CSC(C)(C)C(=O)NC,104%
19,Cc1ccc(Cl)cc1NC(=O)CCl,62.7%
20,CCOC(=O)c1cc(C(=O)c2ccc(OC)c(OC)c2)n2c1ccc1ccc3cccnc3c12,7.8% (active)
21,Cc1c(Cl)cccc1NC(=O)CCCl,97%
22,Cc1ccc(NCCNCC(C)(C)O)c2c(=O)c3ccc(Cl)cc3sc12,-78.7% (active)
23,OCC1OC(n2cnc3c(NCc4ccco4)ncnc32)C(O)C1O (stereo not drawn),31.2%
24,NS(=O)(=O)Oc1ccc(NC(=O)C2CCCCCC2)cc1,108%
25,COc1cc(-c2nn(-c3ccc(NC(=O)NCCNS(=O)(=O)c4ccc(F)cc4)cc3)cc2-c2ccncc2)ccc1Cl,-18% (active)
26,NS(=O)(=O)Oc1ccc2c(ccn2C(=O)C23CC4CC(CC(C4)C2)C3)c1,112%
27,COc1ccc(-c2cc(-c3ccc(Cl)cc3)nc(SCCCC(=O)NO)n2)cc1,-31.1% (active)
28,Nc1cc(Br)c(-c2nn3c(CCC(=O)c4nc5ccccc5[nH]4)nnc3s2)c(Br)c1,97.5%
